12-LOX inh: inhibitors of human 12S-lipoxygenase ALOX12; purified 12hLO, xylenol orange hydroperoxide absorbance; 580,000 compounds, 1.1% hits; Potency, µM (doses to about 108 µM), hits mostly inhibitors; AID 1671190
Target sequence (P18054 whole entry, looked up): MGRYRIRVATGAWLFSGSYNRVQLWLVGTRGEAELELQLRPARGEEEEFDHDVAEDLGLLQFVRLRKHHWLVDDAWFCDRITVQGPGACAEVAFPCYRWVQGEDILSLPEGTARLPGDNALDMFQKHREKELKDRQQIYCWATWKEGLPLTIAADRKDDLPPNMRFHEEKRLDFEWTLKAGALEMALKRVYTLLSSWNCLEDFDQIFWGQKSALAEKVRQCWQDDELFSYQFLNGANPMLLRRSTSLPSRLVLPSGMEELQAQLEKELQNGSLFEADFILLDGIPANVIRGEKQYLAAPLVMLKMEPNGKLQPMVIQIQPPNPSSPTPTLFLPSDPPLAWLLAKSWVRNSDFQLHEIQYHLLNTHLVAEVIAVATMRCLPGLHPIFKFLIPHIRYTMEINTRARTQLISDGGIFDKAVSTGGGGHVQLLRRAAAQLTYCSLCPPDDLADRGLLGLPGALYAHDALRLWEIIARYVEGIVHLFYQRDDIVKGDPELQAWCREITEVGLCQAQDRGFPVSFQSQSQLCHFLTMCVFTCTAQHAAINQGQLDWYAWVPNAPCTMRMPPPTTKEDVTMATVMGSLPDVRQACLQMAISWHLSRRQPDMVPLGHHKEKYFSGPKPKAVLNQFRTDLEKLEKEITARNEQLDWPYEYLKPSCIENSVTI
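Hydroperoxide product was detected by ferrous iron/xylenol orange as the 573 to 405 nm absorbance ratio. Arachidonic acid at 40 uM (final) was turned over for 30 min at room temperature by 150 nM human 12hLO, pH 7.0 Hepes buffer, after 15 min compound preincubation.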
GCN5L2 inh: GCN5L2 (KAT2A) acetyltransferase inhibition | Q92830 | GCN5L2 HAT assay, ThioGlo1 CoA-SH fluorescence | Potency, µM (top dose mostly 58.9 µM), usual class: inhibitors | 390,000 compounds, 0.21% hits | AID 504327
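Titration-based screen in which CoA formation is detected via maleimide probe ThioGlo1 (50uM) turning fluorescent on thiol reaction; substrates H3(1-25) 75uM and acetyl-CoA 70uM, GCN5L2 20nM, 20 min incubation at room temperature.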
PLK1 PBD inh: inhibitors of human PLK1 polo-box domain binding; 360,000 compounds, 2.8% hits; P53350; Plk1 PBD binding of FITC phosphopeptide, fluorescence polarization; Potency, µM, most hits filed as inhibitors; AID 720504; also: series mostly up to about 57 µM; nearly all actives have a fitted effect of over 65% in size
VDR inh: blocks the human vitamin D receptor; P11473; VDR-SRC2-3 peptide fluorescence polarization, 2 h; Potency, µM, most hits filed as inhibitors; 400,000 compounds, 0.93% hits
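Signal is fluorescence polarization, reporting how far test compounds block the interaction of VDR with the SRC2-3 coregulator peptide after a 2 h room-temperature incubation.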
Large screens that a line does not name were inactive; ! = not active in a repeat. The list is not random: actives were taken first. Their share in the collection is about 3%. Calls follow the shape of the dose curve; as a rule, active = well fitted curve in the direction sought with a large enough effect; inconclusive = small, poorly fitted or top-dose-only effect, or another doubt; inactive = no such curve, though single readings can be large; an effect the other way counts as inactive or inconclusive.

COCCN=C1NN=C(c2ccc(NC(C)=O)cc2)CS1	PLK1 PBD inh inconclusive, VDR inh inconclusive
COC(=O)[C@H](CC(C)C)N(Cc1cn(Cc2ccccc2)nn1)S(=O)(=O)c1ccccc1Br	none (no result: GCN5L2 inh, PLK1 PBD inh, VDR inh)
CCOc1ccccc1NC(=S)Nn1cnnc1	12-LOX inh inconclusive, GCN5L2 inh inconclusive, PLK1 PBD inh 2.4µM, VDR inh 40µM
CCOC(=O)/C(C#N)=C/c1cc2cc(C)c(C)cc2nc1Cl	none
O=c1c2cn(Cc3ccc(F)cc3)c3ccccc3c-2nn1Cc1ccc(F)cc1	none
CN1c2ccccc2N(C)C1(C)c1cccc2ccccc12	12-LOX inh 35µM
c1ccc2[nH]c(CSc3ncnc4c3oc3ccccc34)nc2c1	GCN5L2 inh 40µM
CCc1cc(=O)oc2c(CNCc3ccccc3F)c(O)c(Cl)cc12	PLK1 PBD inh 30µM
CCC(C)(C)C1CCc2c(sc(N)c2C(N)=O)C1 (stereo unspecified)	12-LOX inh inconclusive, VDR inh inconclusive
COc1cccc(C(c2nnnn2CCc2ccccc2)N2CCN(c3ccccc3)CC2)c1OC (stereo unspecified)	PLK1 PBD inh 30µM
O=C(CSc1nc2ccccc2s1)Nc1ccc(F)c(F)c1	12-LOX inh 35µM (no result: GCN5L2 inh, PLK1 PBD inh, VDR inh)
CCC(=O)Nc1ccc2nc(SCc3ccc(F)cc3)sc2c1	12-LOX inh 14µM (no result: GCN5L2 inh, PLK1 PBD inh, VDR inh)
O=C(O)C(c1c[nH]c2ccc(Cl)cc12)N1CCN(c2cccc(Cl)c2)CC1 (stereo unspecified)	none (no result: GCN5L2 inh, PLK1 PBD inh, VDR inh)
CCOC(=O)CCSc1n[nH]c(=S)s1	12-LOX inh inconclusive, GCN5L2 inh inconclusive, PLK1 PBD inh inconclusive
Cn1cc(C(=O)NC2(C)CCS(=O)(=O)C2)c2ccccc21 (stereo unspecified)	12-LOX inh 13µM (no result: GCN5L2 inh, PLK1 PBD inh, VDR inh)
NN/C(=C\[N+](=O)[O-])Nc1ccc(Cl)cc1	12-LOX inh 35µM, PLK1 PBD inh 12µM
Cc1cccnc1NC(=S)NCCc1ccccc1	12-LOX inh 7.1µM
COc1ccc(OC)c(-c2cc(C(=O)Nc3sc4c(c3C#N)CCC(C)C4)c3ccccc3n2)c1 (stereo unspecified)	none
O=C(c1ccccc1F)N1CCCC(c2nc3ccccc3o2)C1 (stereo unspecified)	none (no result: GCN5L2 inh, PLK1 PBD inh, VDR inh)
Cc1nnc(N2CCc3ccccc3C2)[nH]c1=O	PLK1 PBD inh 30µM
CN1CCN(NC(=S)Nc2ccccc2)CC1	none
CCn1cc(S(=O)(=O)N2CCCN(Cc3ccncc3)C(c3ccccc3)CC(=O)NCC2)cn1 (stereo unspecified)	none (no result: GCN5L2 inh, PLK1 PBD inh, VDR inh)
CC(=O)c1cccc(NC(=O)c2ccc(C)o2)c1	PLK1 PBD inh 30µM
CCc1nc2c(c(-c3ccc(Cl)cc3)n1)CN(Cc1ccc(OC)cc1)CC2	none (no result: GCN5L2 inh, PLK1 PBD inh, VDR inh)
N#C/C(=C/c1ccc(F)cc1)C(N)=S	PLK1 PBD inh 30µM, VDR inh 89µM
CCOC(=O)/C(=C\c1ccccc1)C(=O)CCN1CCOCC1	12-LOX inh inconclusive, PLK1 PBD inh 6.7µM, VDR inh inconclusive (no result: GCN5L2 inh)
COc1ccc(C)cc1NC(=O)c1ccc2c(SCC(=O)O)c3c(nc2c1)CCCC3	none
Cc1cnc(C(=O)N2CCC3(CC2)CC(N(Cc2ccccc2)C2CC2)CCO3)cn1 (stereo unspecified)	none (no result: GCN5L2 inh, PLK1 PBD inh, VDR inh)
CC(=O)c1ccc(NC(=O)CCc2c(C)nn(-c3ccc(N4CCOCC4)nn3)c2C)cc1	PLK1 PBD inh 21µM, VDR inh inconclusive
COc1ccc(-c2ccc(C(c3c(C)[nH][nH]c3=O)c3c(C)[nH][nH]c3=O)o2)c([N+](=O)[O-])c1	PLK1 PBD inh 21µM, VDR inh inconclusive
Nc1nc(SCC(=O)c2ccc(F)cc2)n[nH]1	none
CC1(C)C2CCC(CN=C(N)CSS(=O)(=O)O)C1C2 (stereo unspecified)	PLK1 PBD inh 4.7µM (no result: GCN5L2 inh, VDR inh)
O=C(Nc1nc2cc3c(cc2s1)OCCO3)C1=COCCO1	12-LOX inh inconclusive, PLK1 PBD inh 24µM, VDR inh inconclusive
O=C(NCC#Cc1ccccc1)C1CCCN(C(=O)C2CC2)C1 (stereo unspecified)	none (no result: GCN5L2 inh, PLK1 PBD inh, VDR inh)
CN(C(=O)CCN1C(=O)/C(=C/c2ccc(F)cc2)SC1=S)C1CCS(=O)(=O)C1 (stereo unspecified)	none (no result: GCN5L2 inh, VDR inh)
S=C(NCc1ccccc1)N/N=C/c1cccnc1	none (no result: GCN5L2 inh, PLK1 PBD inh, VDR inh)
CC1(C)Cc2c(sc3nn[nH]c(=O)c23)CO1	12-LOX inh inconclusive, PLK1 PBD inh inconclusive
Cn1cc(C(=O)NC2CCS(=O)(=O)C2)c2ccccc21 (stereo unspecified)	none (no result: GCN5L2 inh, PLK1 PBD inh, VDR inh)
O=C(CSc1nnc(-c2cccnc2)n1-c1ccc(F)cc1)NCc1ccc2c(c1)OCO2	PLK1 PBD inh 12µM
COc1ccccc1CN1CCC(Cc2ccccc2)CC1	12-LOX inh 0.56µM (no result: GCN5L2 inh, PLK1 PBD inh, VDR inh)
CCOC(=O)c1cc(C(=O)Nc2sc3c(c2C#N)CCCC3)nn1C	12-LOX inh inconclusive, PLK1 PBD inh 21µM, VDR inh inconclusive
Cc1ccc(S(=O)(=O)N2CCN(CCNC(=O)c3cccc(C(F)(F)F)c3)CC2)cc1	12-LOX inh 28µM (no result: GCN5L2 inh, PLK1 PBD inh, VDR inh)
CCCSc1ncc(Cl)c(C(=O)Nc2ccccc2C(=O)OC)n1	none (no result: GCN5L2 inh, PLK1 PBD inh, VDR inh)
NC(=O)c1ccccc1NC(=O)c1ccccc1-c1ccccc1	none (no result: GCN5L2 inh, PLK1 PBD inh, VDR inh)
c1ccc(Nc2ccccn2)cc1	PLK1 PBD inh 24µM, VDR inh inconclusive
NC(=O)c1cc(-c2csc(NCCc3ccccc3)n2)ccc1O	12-LOX inh 32µM, PLK1 PBD inh 30µM
COc1ccc(CSc2ccc(-c3nc4ccccn4c3NCc3ccccc3)cc2OC)cc1	none
CCOC(=O)CSc1n[nH]c(=S)s1	12-LOX inh inconclusive, GCN5L2 inh 25µM, PLK1 PBD inh 27µM
O=C(CSc1ccc2ccccc2n1)NCc1ccc2c(c1)OCO2	PLK1 PBD inh 24µM
NC(=O)C1CCN(C(=O)CCc2nc3sc4c(c3c(=O)[nH]2)CCCC4)CC1	12-LOX inh 18µM!
CCc1cccc(-n2c(SCC(=O)NC(C)c3cc4ccccc4o3)nnc2N2CCOCC2)c1 (stereo unspecified)	none (no result: GCN5L2 inh, PLK1 PBD inh, VDR inh)
Nc1nc(-c2ccc(Br)cc2)cs1	12-LOX inh 45µM
Cc1nc(N2CCc3ccccc3C2)[nH]c(=O)c1CCC(C)C	none
Cc1ccc(C(OCC(C)(C)C[N+](C)(C)C)c2ccccc2)cc1 (stereo unspecified)	12-LOX inh 45µM
CCSc1ncc(Cl)c(C(=O)Nc2ccc(S(=O)(=O)N3CCCCC3CC)cc2)n1 (stereo unspecified)	none (no result: PLK1 PBD inh)
CC(C)(C)NC(=O)C(c1cccs1)N(Cc1ccc(F)cc1)C(=O)c1csnn1 (stereo unspecified)	PLK1 PBD inh 27µM
COc1ccc(C)cc1NC(=O)C1CN(S(=O)(=O)c2cccnc2)CC12CCCCC2 (stereo unspecified)	none (no result: GCN5L2 inh, PLK1 PBD inh, VDR inh)
